Results as given in PubChem BioAssay (NCI).
About 83,000 compounds went through this panel and 20% of them were active in at least one assay; those are over-represented in the sample as a whole.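 Method: cells in 96-well plates; compound added at one concentration; 48 h incubation; percent growth measured; values under 10 scored active.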 Values without a mark were called inactive. The source made the active and inactive calls.

System: SR leukemia
Experiment: NCI-60 one-dose screen, 48 h (100 = growth as untreated, 0 = no growth, -100 = all killed)
Settings: 10 µM unless noted

Question: Which growth does the source give for CC1(C)C2=C(C(=O)N1Cc1ccccc1)C(c1ccco1)N(C(=O)C1CCC1)CCN2 (centres undefined) here?
Answer: The growth was 94.9%.

Question: With COc1ccc(Nc2nccc(Nc3ccc4[nH]ncc4c3)n2)cc1 as the molecule, how does the growth read?
Answer: The growth was 4.38% (active).

Question: Cc1nn(-c2ccccc2)c(Oc2ccccc2)c1/C=N/NC(=O)Cn1c(=O)sc2ccccc21 was tested. Which growth did it give?
Answer: Its growth is 38.2%.

Question: How did the growth turn out when CCN1C(=O)N(CC)C2C1NC(=S)N2/N=C/C=C/c1cccs1 (centres undefined) was run?
Answer: The growth was 17.8%.

Question: For O=C(Nc1ncc(Cc2ccc(Cl)cc2)s1)c1ccc2c(c1)OCCO2, which growth is on record?
Answer: The growth was 4.7% (active).

Question: C#Cc1ccc(NC(=O)Cc2ccc(/C=C/C(=O)c3nccn3C)cc2)cc1 was tested. Which growth did it give?
Answer: The growth was 20.8%.

Question: How did the growth turn out when CN(C)CCOc1nc2c3cc([N+](=O)[O-])ccc3nn2c2ccccc12 was run?
Answer: Its growth is 7.43% (active).

Question: With CCN(CC)CCCC(Nc1c2ccc(Cl)cc2nc2ccc(OC)cc12)c1ccncc1 (centres undefined) as the molecule, how does the growth read?
Answer: The growth was -6.47% (active).

Question: For CCOC(=O)c1cnc2sc(-c3ccc(OC)cc3)nc2c1Cl, which growth is on record?
Answer: Its growth is 96.8%.

Question: Which growth does the source give for COc1ccc2c(O)cc3c(c2c1)[C@H](CCl)CN3C(=O)c1cc2cc(NC(=O)CCN3CCOCC3)ccc2[se]1 here?
Answer: Its growth is 52.5%.

Question: With Oc1ccc(Cc2ccc(O)c3ncccc23)c2cccnc12 as the molecule, how does the growth read?
Answer: The growth was 9.74% (active).

Question: Which growth does the source give for CO[C@]12C=C/C(=C(/C(=O)OCc3cccnc3)C(=O)CCCCCCCC[C@]3(OC)C=C/C(=C(/C(=O)OCc4cccnc4)C(=O)CCCCCCCC1)O3)O2 here?
Answer: The growth was -20.7% (active).

Question: How did the growth turn out when CC(C)=CCC[C@](C)(O)C1CC[C@]2(C)[C@@H]1CC[C@@H]1[C@@]3(C)CC/C(=N\OCCC#N)C(C)(C)[C@@H]3CC[C@]12C (some centres undefined) was run?
Answer: The growth was 61.6%.

Question: With Cn1cc(-c2ccc3c(Nc4cccc(NC(=O)Nc5cccc(F)c5)c4)ncnc3c2)cn1 as the molecule, how does the growth read?
Answer: Its growth is 0.802% (active).

Question: With O=c1oc2ccccc2cc1-c1nn(-c2ccccc2)cc1/C=N/Nc1nc(-c2ccccc2)c(N=Nc2ccccc2)s1 as the molecule, how does the growth read?
Answer: Its growth is 21.9%.

Question: How did the growth turn out when CCCNNC(=O)c1ccc(CNC(=O)/C=C/c2ccccc2)cc1 was run?
Answer: The growth was 30.8% [2.5 µM].

Question: For C=C(CNCCO)[C@@H]1CC[C@]2(CO)CC[C@]3(C)[C@H](CC[C@@H]4[C@@]5(C)CCC(NCCO)C(C)(C)[C@@H]5CC[C@]43C)[C@@H]12 (some centres undefined), which growth is on record?
Answer: The growth was -22.9% (active).

Question: For COc1cccc(-c2cc(-c3ccc(Nc4nc(Nc5ccc(Cl)cc5)nc(Nc5ccc(Cl)cc5)n4)cc3)nc(N)c2C#N)c1, which growth is on record?
Answer: Its growth is -6.27% (active).

Question: With CC(C)C(=O)Nc1ncc(C(=O)NCCN(Cc2ccccc2)C(=O)c2ccc(S(=O)(=O)Nc3ccccc3)cc2)s1 as the molecule, how does the growth read?
Answer: The growth was 100%.

Question: How did the growth turn out when CN1CCN(Cc2ccc(NC(=O)c3cncc(C#Cc4cnc(N)c5ccc(C#N)cc45)c3)cc2C(F)(F)F)CC1 was run?
Answer: Its growth is 20%.

Question: How did the growth turn out when COc1ccc2c(c1)c(-c1nc(-c3cn(C)c4ccncc34)cs1)cn2C was run?
Answer: Its growth is -26.1% (active).

Question: How did the growth turn out when O=C(OCC(O)(CO)C(=O)NC12CC3CC(CC(C3)C1)C2)c1ccc(Cl)cc1 (centres undefined) was run?
Answer: The growth was 86%.

Question: How did the growth turn out when Cn1ccnc1C(=O)/C=C/c1ccc(CC(=O)Nc2cc(F)c(F)c(F)c2)cc1 was run?
Answer: Its growth is 12.1%.

Question: For Cc1ccc(Nc2cc(N)nc(N)n2)cc1, which growth is on record?
Answer: The growth was 105%.

Question: How did the growth turn out when Cc1nc2ccccc2c(/C=C/c2ccc(Cl)cc2)c1C(=O)/C=C/c1ccccc1 was run?
Answer: Its growth is 11.5%.

Question: With NS(=O)(=O)Oc1cccc(-c2nc3sccn3c2-c2ccccc2)c1 as the molecule, how does the growth read?
Answer: Its growth is 19.8%.

System: OVCAR-8 ovarian
Experiment: as above
Settings: 10 µM unless noted

Question: Which growth does the source give for CNC(=O)c1cc(Oc2ccc3nc(NC(=O)Nc4ccc(F)cc4F)sc3c2)ccn1 here?
Answer: Its growth is 45.1%.

Question: For CCOC(=O)c1c2c(n3ccc(NC(=O)CCN4CCCC4)cc13)C(=O)c1ncccc1C2=O, which growth is on record?
Answer: Its growth is -33.3% (active).

Question: Which growth does the source give for CNC(=O)c1cc(Oc2ccc3nc(NC(=O)c4cc(C(F)(F)F)cc(C(F)(F)F)c4)sc3c2)ccn1 here?
Answer: Its growth is 20.8%.

Question: Which growth does the source give for CC(=O)CC(=O)c1ccccc1.[Cu+2] here?
Answer: The growth was 110%.

Question: For O=c1c2cccc3c(N4CCOCC4)ccc(c32)c2nc3ccccc3n12, which growth is on record?
Answer: Its growth is 93.8%.

Question: How did the growth turn out when CN(C)C(=O)OCc1ccc2c(Cl)cc(Cl)c(O)c2n1 was run?
Answer: Its growth is 22.6%.

Question: For COc1ccc(-c2ccc(-c3ccc(C(=N)N)nc3)s2)cc1, which growth is on record?
Answer: The growth was -17.4% (active).

Question: For CN1CCN(c2ccc(Nc3ncc4[nH]c(=O)n(Cc5ccccc5N)c4n3)cc2)CC1, which growth is on record?
Answer: The growth was 98.4%.

Question: How did the growth turn out when NC(=N\N=C/c1ccc(Cl)cc1Cl)/C(N)=N\N=C/c1ccc(Cl)cc1Cl was run?
Answer: The growth was 76.6%.

Question: Which growth does the source give for C=C1C(=O)O[C@H]2[C@H]1CC/C(COC(=O)NCc1ccc(Cn3c(=O)sn(CCCC)c3=O)cc1)=C\CC[C@@]1(C)O[C@@H]21 here?
Answer: Its growth is 65.4%.

Question: Which growth does the source give for FC(F)(F)c1cccc(-c2nnn(Cc3cc(-c4cccc(Cl)c4)no3)n2)c1 here?
Answer: The growth was 101%.

Question: O=C(c1ccc(F)cc1)C1CCN(CCn2c(=O)[nH]c3ccccc3c2=O)CC1 was tested. Which growth did it give?
Answer: Its growth is 103%.

Question: How did the growth turn out when Cc1ccc(C2(C)NC(=O)N(CC(=O)Nc3cccc(C)c3)C2=O)cc1 (centres undefined) was run?
Answer: Its growth is 105%.

Question: For COc1ccc(C(=O)C2OC3=C(C(=O)CC(C)(C)C3)C2c2cccc(Oc3ccccc3)c2)cc1 (centres undefined), which growth is on record?
Answer: The growth was 88.9%.

Question: How did the growth turn out when CC1(C)C2=C(C(=O)N1Cc1ccccc1)C(c1ccco1)N(C(=O)C1CCC1)CCN2 (centres undefined) was run?
Answer: The growth was 115%.

Question: With COc1ccc(Nc2nccc(Nc3ccc4[nH]ncc4c3)n2)cc1 as the molecule, how does the growth read?
Answer: Its growth is 9.36% (active).

Question: Cc1nn(-c2ccccc2)c(Oc2ccccc2)c1/C=N/NC(=O)Cn1c(=O)sc2ccccc21 was tested. Which growth did it give?
Answer: Its growth is 48.8%.

Question: How did the growth turn out when CCN1C(=O)N(CC)C2C1NC(=S)N2/N=C/C=C/c1cccs1 (centres undefined) was run?
Answer: The growth was 17.2%.

Question: Which growth does the source give for O=C(Nc1ncc(Cc2ccc(Cl)cc2)s1)c1ccc2c(c1)OCCO2 here?
Answer: The growth was 21.7%.

Question: Which growth does the source give for C#Cc1ccc(NC(=O)Cc2ccc(/C=C/C(=O)c3nccn3C)cc2)cc1 here?
Answer: Its growth is 26.2%.

Question: CN(C)CCOc1nc2c3cc([N+](=O)[O-])ccc3nn2c2ccccc12 was tested. Which growth did it give?
Answer: Its growth is 31.5%.

Question: CCN(CC)CCCC(Nc1c2ccc(Cl)cc2nc2ccc(OC)cc12)c1ccncc1 (centres undefined) was tested. Which growth did it give?
Answer: The growth was 58.4%.

Question: CCOC(=O)c1cnc2sc(-c3ccc(OC)cc3)nc2c1Cl was tested. Which growth did it give?
Answer: The growth was 112%.

Question: How did the growth turn out when COc1ccc2c(O)cc3c(c2c1)[C@H](CCl)CN3C(=O)c1cc2cc(NC(=O)CCN3CCOCC3)ccc2[se]1 was run?
Answer: Its growth is -98.1% (active).

Question: For Oc1ccc(Cc2ccc(O)c3ncccc23)c2cccnc12, which growth is on record?
Answer: The growth was 12.6%.

Question: Which growth does the source give for CO[C@]12C=C/C(=C(/C(=O)OCc3cccnc3)C(=O)CCCCCCCC[C@]3(OC)C=C/C(=C(/C(=O)OCc4cccnc4)C(=O)CCCCCCCC1)O3)O2 here?
Answer: Its growth is 7.77% (active).

Question: For CC(C)=CCC[C@](C)(O)C1CC[C@]2(C)[C@@H]1CC[C@@H]1[C@@]3(C)CC/C(=N\OCCC#N)C(C)(C)[C@@H]3CC[C@]12C (some centres undefined), which growth is on record?
Answer: Its growth is 85.1%.

Question: Cn1cc(-c2ccc3c(Nc4cccc(NC(=O)Nc5cccc(F)c5)c4)ncnc3c2)cn1 was tested. Which growth did it give?
Answer: Its growth is 34.6%.

Question: O=c1oc2ccccc2cc1-c1nn(-c2ccccc2)cc1/C=N/Nc1nc(-c2ccccc2)c(N=Nc2ccccc2)s1 was tested. Which growth did it give?
Answer: Its growth is 77.9%.

Question: With CCCNNC(=O)c1ccc(CNC(=O)/C=C/c2ccccc2)cc1 as the molecule, how does the growth read?
Answer: Its growth is 20.7% [2.5 µM].

Question: Which growth does the source give for C=C(CNCCO)[C@@H]1CC[C@]2(CO)CC[C@]3(C)[C@H](CC[C@@H]4[C@@]5(C)CCC(NCCO)C(C)(C)[C@@H]5CC[C@]43C)[C@@H]12 (some centres undefined) here?
Answer: Its growth is 75.8%.

Question: For COc1cccc(-c2cc(-c3ccc(Nc4nc(Nc5ccc(Cl)cc5)nc(Nc5ccc(Cl)cc5)n4)cc3)nc(N)c2C#N)c1, which growth is on record?
Answer: Its growth is 48.9%.

Question: With CN1CCN(Cc2ccc(NC(=O)c3cncc(C#Cc4cnc(N)c5ccc(C#N)cc45)c3)cc2C(F)(F)F)CC1 as the molecule, how does the growth read?
Answer: The growth was -68.4% (active).

Question: COc1ccc2c(c1)c(-c1nc(-c3cn(C)c4ccncc34)cs1)cn2C was tested. Which growth did it give?
Answer: Its growth is -3.91% (active).

Question: Which growth does the source give for Cn1ccnc1C(=O)/C=C/c1ccc(CC(=O)Nc2cc(F)c(F)c(F)c2)cc1 here?
Answer: Its growth is -3.42% (active).

Question: How did the growth turn out when Cc1ccc(Nc2cc(N)nc(N)n2)cc1 was run?
Answer: The growth was 103%.

Question: With Cc1nc2ccccc2c(/C=C/c2ccc(Cl)cc2)c1C(=O)/C=C/c1ccccc1 as the molecule, how does the growth read?
Answer: Its growth is -2.61% (active).

Question: How did the growth turn out when NS(=O)(=O)Oc1cccc(-c2nc3sccn3c2-c2ccccc2)c1 was run?
Answer: Its growth is 66.8%.
